From PubChem BioAssay
TbPYK inhibitor: inhibitors of Trypanosoma brucei pyruvate kinase; Q57TT1; TbPYK enzyme, Kinase-Glo Plus ATP luminescence, 45 min; Potency, µM (highest dose often 76.8 µM), for inactives: top-dose activity, negative = inhibition, most hits filed as inhibitors; actives 0.12% (n = 410,000); AID 624173; note: % is set by controls: 0 for no effect and ±100 for the full control effect; nearly all actives have a fitted effect of over 50% in size
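Assay buffer: 50 mM TEA pH 7.2, 100 mM KCl, 10 mM MgCl2, 0.05% BSA, 0.01% Tween-20. Pyruvate kinase from T. brucei plus substrate met compound, then ADP (130 uM final). Luminescence was read post 45 min RT.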
AmpC inh no detg: blocks E. coli AmpC beta-lactamase in detergent-free assay; actives 0.52% (n = 330,000); AID 485341; AmpC nitrocefin hydrolysis, absorbance 480 nm, 0.0001% Triton; Potency, µM (titrated, usually from 57.1 µM), for the others: at the top dose activity change, negative = inhibition, most hits filed as inhibitors; P00811;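 note: plate controls were no compound for no effect and no enzyme for full effect; nearly all actives have a fitted effect of over 20% in size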
Target sequence (P00811 whole entry, looked up): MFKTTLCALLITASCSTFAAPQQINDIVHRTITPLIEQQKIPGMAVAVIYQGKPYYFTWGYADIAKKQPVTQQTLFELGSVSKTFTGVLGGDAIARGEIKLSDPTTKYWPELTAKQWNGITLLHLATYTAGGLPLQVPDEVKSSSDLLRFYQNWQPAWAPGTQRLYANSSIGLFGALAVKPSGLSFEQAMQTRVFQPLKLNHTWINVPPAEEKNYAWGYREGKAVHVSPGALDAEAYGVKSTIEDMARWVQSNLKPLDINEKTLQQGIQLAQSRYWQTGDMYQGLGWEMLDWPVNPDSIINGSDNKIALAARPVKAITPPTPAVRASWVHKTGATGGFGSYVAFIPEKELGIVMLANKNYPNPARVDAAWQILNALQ
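AmpC (5.3 nM in the dispensed reagent) in 20 mM phosphate pH 7.0 with 0.01% (detergent screen) or 0.0001% Triton X-100 was preincubated with compounds for 15 min at room temperature. Nitrocefin was then added from an 800 uM solution, and hydrolysis was followed at 480 nm.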
RE007 growth inh: less growth of the S. pombe RE007 Vpr strain; S. pombe RE007 Vpr strain, BacTiter-Glo ATP luminescence, 24 h; actives 0.21% (n = 360,000); Potency, µM (top dose mostly 92.2 µM), inactives show at the top dose activity change, negative = less growth, actives largely listed as inhibitors; AID 651644; active = well fitted falling curve with a large enough effect; inconclusive = small, poorly fitted or top-dose-only effect; inactive = no such curve, though single readings can be large or run the other way; note: % is set by controls: 0 for no effect and ±100 for the full control effect; nearly all actives have a fitted effect of over 50% in size
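Fission yeast strain RE007, carrying one chromosomally integrated HIV-1 vpr copy, was seeded at OD 0.01 in PMG+AL medium with 23 nL pinned compound. After 24 h at 30 °C and 99% humidity, viability was read by BacTiter-Glo luminescence.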
SARS PLpro yeast: blocks SARS-CoV papain-like protease in a yeast assay | actives 0.19% (n = 330,000) | S. cerevisiae expressing SARS-CoV PLpro, growth rescue | AID 485353 | Potency, µM (doses to about 32.9 µM), for the others: top-dose activity, positive = growth rescue, actives largely listed as activators; calls by dose curve; note: 0% is about no effect; nearly all actives have a fitted effect of over 55% in size
Sm TGR inh: blocks Schistosoma mansoni thioredoxin glutathione reductase. Q962Y6. purified TGR, DTNB reduction, TNB absorbance 405 nm. Potency, µM (top dose mostly 114 µM), inactives show at the top dose activity change, negative = inhibition, hits mostly inhibitors. actives 3% (n = 360,000). AID 485364; note: % is set by controls: 0 for no effect and ±100 for the full control effect; nearly all actives have a fitted effect of over 60% in size
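Kinetic colorimetric format: TGR-catalysed, NADPH-driven DTNB reduction monitored via TNB absorbance. Enzyme dispensed at 20 nM; compound exposure 15 min at room temperature before reaction start.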
AmpC detergent: blocks E. coli AmpC beta-lactamase in detergent assay | AmpC hydrolysis of nitrocefin, absorbance 480 nm, 0.01% Triton | Potency, µM (titrated, usually from 114 µM), without a hit: at the top dose activity change, negative = inhibition, usual class: inhibitors | actives 0.041% (n = 370,000);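 note: 0% = no-compound wells and -100% = no-enzyme wells; nearly all actives have a fitted effect of over 25% in size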
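AmpC (5.3 nM in the dispensed reagent) in 20 mM phosphate pH 7.0 with 0.01% (detergent screen) or 0.0001% Triton X-100 was preincubated with compounds for 15 min at room temperature. Nitrocefin was then added from an 800 uM solution, and hydrolysis was followed at 480 nm.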
* marks the source's active call; other numbers are inactive results; ? = inconclusive; / = no result shown; [ ] = dose if it differs, or a comment. A selection: hits, their analogues and other compounds. The true share with any hit is near 3.3%. Unless noted, calls come from the whole dose curve; as a rule, active = well fitted curve in the direction sought with a large enough effect; inconclusive = small, poorly fitted or top-dose-only effect, or another doubt; inactive = no such curve, though single readings can be large; an effect the other way counts as inactive or inconclusive. Potency is the fitted concentration of half-maximal effect.

SMILES | TbPYK inhibitor | AmpC inh no detg | RE007 growth inh | SARS PLpro yeast | Sm TGR inh | AmpC detergent
Cn1cc(S(C)=O)c(=O)c2ccc(F)cc21 (stereo not given) | -6.6% | / | / | / | / | /
CC1OC(CC(=O)O)CC2=C1C(=O)c1c(O)cccc1C2=O (stereo not given) | ? | / | 1.58µM* | / | / | /
CC(=O)Nc1ccc2sn(-c3ccccc3)c(=O)c2c1 | ? | / | 5.2% | / | / | /
O=S(=O)(NCc1cc(-c2ccccc2Cl)no1)c1ccc(Cl)cc1 | ? | -39.3% | 31.6µM* | -11.3% | 15.4% | -11.2%
COC(=O)c1cccc(-n2c(CCC(=O)O)ccc2-c2cccs2)c1 | -19.3% | -20.8% | -14.6% | -0.8% | 3.55µM* | -8.1%
COc1ccccc1-n1c(O)c(/C=N/NC(=S)Nc2ccccc2)c(=O)[nH]c1=S | ? | -46.2% | 4.6% | -1.1% | 11.2µM* | 3.5%
CCOC(=O)c1c(C)oc2ccc(O)c(CN3CCCCC3)c12 | 18.2% | -10.1% | -2.4% | -2.9% | -0.3% | -16.5%
Cc1cc(NCc2ccccc2Cl)n2cnnc2n1 | -0.6% | / | / | / | -1.1% | 0.1%
CCOC(=O)C1=C(O)c2ccccc2C(=O)/C1=C\c1ccc(CC)cc1 | ? | -19.7% | ? | -45.0% | 4.47µM* | 3.1%
O=c1c(Cc2ccccc2)c(O)c2cccc3c4c(n1c23)CCCC4 | -14.3% | 7.94µM* | -15.3% | -2.2% | -12.3% | -0.3%
O=C(c1cc2nc(-c3ccco3)cc(C(F)(F)F)n2n1)N1CCN(c2ccccc2)CC1 | -2.3% | 132.7% | 16.8% | -9.9% | ? | 1.3%
COc1ccc(Cn2c(-c3ccc(OC)cc3)n[nH]c2=S)cc1 | ? | -22.3% | 13.5% | 6.6% | -5.8% | 5.7%
CCc1ccc(C(=O)c2cn(CC(=O)Nc3ccc(F)cc3)c3cc4c(cc3c2=O)OCO4)cc1 | 5.3% | / | / | / | 3.8% | 4.5%
c1ccc(-c2nc(-c3cccnc3)n[nH]2)cc1 | / | -41.3% | / | 20.7% | 1.7% | -9.2%
COc1ccc2c(/C=N/NS(=O)(=O)c3ccc(C)cc3)c[nH]c2c1 | -13.4% | -52.3% | 8.5% | 1.2% | 14.1µM* | -6.4%
COc1ccc(NC(=S)NC(NC(=O)CF)C(Cl)(Cl)Cl)c([N+](=O)[O-])c1 (stereo not given) | 3.1% | -28.2% | 0.4% | -5.6% | 39.8µM* | ?
CN(C)c1ccc(/C=C(\C#N)c2nc(-c3ccc(Cl)c(Cl)c3)cs2)cc1 | 2.4% | / | / | / | 1.9% | 14.3%
CC(C)(C)OC1NS(=O)(=O)OCC1NCOC(Cl)(Cl)Cl (stereo not given) | -9.5% | -24.8% | 1.9% | -10.1% | 0.447µM* | -16.7%
CC1CC(C)CN(C(=O)Cn2c(=O)n(CCCCC(=O)NC3CCCC3)c(=O)c3ccccc32)C1 (stereo not given) | 0.7% | -23.2% | 3.4% | 3.2% | 28.2µM* | ?
O=C(Nc1ccccc1)c1ccc(NCc2ccco2)c(S(=O)(=O)N2CCOCC2)c1 | -5.8% | ? | 9.4% | 0.3% | 31.6µM* | -1.2%
COC(=O)c1nn(-c2ccc3c(c2)CCN3C(C)=O)cc1O | 17.8µM* | -11.8% | -7.0% | -9.2% | -0.6% | -11.7%
COC(=O)c1cccc(S(=O)(=O)N(Cc2ccco2)Cc2cc3cc(OC)ccc3[nH]c2=O)c1 | -15.2% | -2.3% | -2.0% | -0.4% | 28.2µM* | 6.1%
CC(=O)NCCCC(=O)NNC1CC(=O)N(c2cccc(Cl)c2)C1=O (stereo not given) | -8.1% | -27.1% | ? | -6.8% | 11.2µM* | 5.7%
O=C1C2CC=C(Cl)CC2C(=O)N1CC1Cc2ccccc2CO1 (stereo not given) | -3.6% | -31.0% | 1.3% | -0.9% | 44.7µM* | -7.5%
Cc1cn2c(=O)c(S(=O)(=O)Nc3ccc(OC(F)(F)F)cc3)c(C)nc2s1 | 2.9% | / | / | / | -14.8% | -8.1%
SMILES | TbPYK inhibitor | AmpC inh no detg | RE007 growth inh | SARS PLpro yeast | Sm TGR inh | AmpC detergent
CCN(CC(=O)Nc1ccc(OC)cc1)C(=O)c1ccc2c(c1)NC(=O)C(C)S2 (stereo not given) | 28.2µM* | -9.5% | 27.0% | 4.3% | -0.7% | 7.3%
COCCN(C(=O)CCl)C(C(=O)NC1CCCCC1)c1ccccc1C (stereo not given) | -7.2% | -15.5% | -17.8% | -9.7% | 3.55µM* | -1.3%
O=C(Nc1ccc(C(=O)O)cc1)/C(=C\c1ccco1)NC(=O)c1ccccc1 | -2.1% | -19.8% | -3.3% | 0.8% | / | -4.0%
COc1ccc(OC)c(NC(=O)c2cc(=O)c3c(C)cc(C)cc3o2)c1 | -6.8% | / | / | / | -5.2% | -6.2%
CCCCCCCCCCCCCCCC[n+]1cccc2ccccc21 | -23.3% | 177.5% | 11.2µM* | -95.9% | ? | -5.1%
CC(=O)c1cccc(OCc2cc(C(=O)N3C[C@H]4CC[C@H]3C4)no2)c1 | 6.3% | 40.0% | 4.8% | -0.3% | 7.1% | 5.4%
COc1ccc(NC(=O)CCc2c(C)nc3c(-c4ccc(F)cc4)c(C)nn3c2C)c(OC)c1 | 0.5% | / | / | / | 7.5% | 24.2%
COc1ccc(CC(=O)NCC(c2cccs2)S(=O)(=O)c2ccc(C)cc2)cc1 (stereo not given) | 0.4% | / | / | / | 0.3% | 0.2%
O=C(CSC1=Nc2ccccc2N=C(c2ccc(F)cc2)C1)Nc1ccc(Cl)cc1 | 0.6% | / | / | / | 2.0% | 3.6%
Cc1ccc(S(=O)(=O)Cc2nc(-c3ccc(C(=O)NCc4ccccc4)cc3)oc2C)cc1 | 0.1% | / | / | / | 31.6µM* | -8.4%
CCOc1ccc(C2=Cc3cc(OC)c(OC)cc3C(=C(Cl)Cl)O2)cc1 | / | 21.7% | / | 2.3% | 35.5µM* | 0.2%
CCOC(=O)c1c(C)oc2c1c(CN1CCN(CCO)CC1)c(O)c1ccccc12 | -2.1% | 41.3% | -10.3% | -16.2% | 0.282µM* | 5.5%
COc1ccccc1Cc1nc2ccccc2nc1SCC(=O)N1CCN(c2ccccc2)CC1 | -3.6% | / | / | / | 9.9% | 25.1%
Cc1ccc(NS(=O)(=O)c2cc(C(=O)Nc3cccnc3)ccc2C)cc1 | 5.7% | 28.2µM* | 1.9% | -4.7% | -2.7% | 5.6%
Cc1ccc2c(c1)c(=O)c1c3n2CCN(C(=O)CCl)C3CC1 (stereo not given) | 0.1% | 2.2% | 3.4% | 11.6% | 3.16µM* | -6.4%
COc1ccccc1OCCCN1C(=O)C(=O)c2cccc(C)c21 | 2.3% | 3.2% | -10.0% | -5.4% | 3.16µM* | 0.1%
CCOc1ccc(S(=O)(=O)NCCc2c(C)[nH]c3c(Cl)cccc23)cc1C | 3.5% | / | / | / | 12.4% | 6.8%
COC(CSc1ncnc2c1oc1nc3c(cc12)COC(C)(C)C3)OC | -4.2% | 6.3% | 19.2% | 0.4% | 28.2µM* | -4.4%
O=c1c2cc([N+](=O)[O-])ccc2sn1-c1ccccc1 | 4.47µM* | / | 5.62µM* | / | / | /
